The text below walks through data of the supplement of paper PMC11219838.

Molecules are shown by their SMILES.

In the first test the test system is Caenorhabditis elegans dauer (daf-2(e1370)). The test is described as follows: proportion of mobile C. elegans dauer larvae relative to DMSO control (fraction of DMSO control); higher = more viable, less nematicidal, active = 0.63 or less; extreme values may be limits of the assay. The conditions noted are these: 60 µM; 5 days; temperature: 20 °C. Put shortly:
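Synchronized C. elegans larvae were kept for 48 h at 25 °C on MYOB plates seeded with E. coli OP50 to induce dauer formation, and roughly 20 dauers were transferred into each well of a 96-well plate containing liquid NGM. Compound was pinned in to a final concentration of 60 µM with 0.6% v/v DMSO, and the sealed plates were shaken at 200 rpm for 5 days at 20 °C. The fraction of mobile worms was scored under a dissection microscope against DMSO-only wells and averaged across two biological replicates.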
For `N#Cc1ccc(OCc2nc(-c3cccs3)no2)cc1`, the “proportion of mobile C. elegans dauer larvae” value was 1 (inactive).
Same read-out and setting: the figure for `Cc1ccccc1-c1nnc(SCc2ccc(F)cc2)o1` is 1 (inactive).
For `O=C(c1ccccc1-c1nc(-c2ccccc2Cl)no1)N1CCCCC1`, the “proportion of mobile C. elegans dauer larvae” value is 1 (inactive).
The same measure, in the same setting: the figure for `Cc1cccc(OC(C)c2nc(-c3cccnc3)no2)c1` (stereo not drawn) is 1 (inactive); for `COc1ccc(-c2noc(-c3cccc(C)c3)n2)cc1` it is 0.889 (inactive).
In the case of `O=C(CSc1nnc(-c2ccc(Br)cc2)o1)Nc1nccs1`, the “proportion of mobile C. elegans dauer larvae” value was 1 (inactive).
As for `c1ccc(-c2noc(CSc3nc4ccccc4[nH]3)n2)cc1`, the “proportion of mobile C. elegans dauer larvae” value was 1 (inactive).
For the compound `Fc1ccc(-c2noc(COc3cccc(Cl)c3)n2)cc1`, the “proportion of mobile C. elegans dauer larvae” value is 1 (inactive).
As to `CC(C)(C)c1ccc(OCc2nc(-c3ccccc3)no2)cc1`, the “proportion of mobile C. elegans dauer larvae” value was 1 (inactive).
Still for that read-out and setting: the figure for `Cc1ccc(C(=O)CSc2nnc(-c3ccco3)o2)o1` is 1 (inactive); for `COc1ccc(C(=O)CSc2nnc(-c3cccc(Br)c3)o2)cc1` it is 1 (inactive); for `O=C(CSc1nnc(-c2ccccc2Cl)o1)NCc1ccco1` it is 1 (inactive).
On the same count and under the same terms, under `FC(F)(F)c1cccc(-c2noc(-c3ccc4c(c3)OCO4)n2)c1` stands 1 (inactive); under `Cc1nnc(CSc2nnc(-c3ccc(Cl)cc3)o2)o1`, 1 (inactive).
The same measure, in the same setting: the figure for `Brc1ccc(CSc2nnc(-c3ccco3)o2)cc1` is 1 (inactive).
With `O=C(CSc1nnc(-c2cccnc2)o1)c1ccc2ccccc2c1`, the “proportion of mobile C. elegans dauer larvae” value is 1 (inactive).
For the compound `O=C(CSc1nnc(-c2ccncc2)o1)Nc1cc(Cl)cc(Cl)c1`, the “proportion of mobile C. elegans dauer larvae” value was 1 (inactive).
The same measure, in the same setting: under `Clc1ccc(-c2noc(COc3ccccc3Cl)n2)cc1` stands 1 (inactive); under `Cc1ccc(OCc2nc(-c3ccc(Cl)cc3)no2)c(C)c1`, 1 (inactive).

The subject of the next test is Ditylenchus dipsaci. Nature of the test: proportion of mobile D. dipsaci (mixed stage) relative to DMSO control (fraction of DMSO control); higher = more viable, less nematicidal, active = 0.86 or less; extreme values may be limits of the assay. The conditions noted are these: 60 µM; 5 days; temperature: 20 °C. In short, it runs like this: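 Mobility, expressed relative to DMSO controls, is the mean of two biological replicates. The test organisms were D. dipsaci grown on pea plants in Gamborg B-5 agar and extracted into water by filter funnel, with about 20 added per well of a 96-well plate in distilled water. Compound was pinned to 60 µM final (0.6% v/v DMSO), plates were sealed and shaken at 200 rpm for 5 days at 20 °C, and mobile worms were scored under a microscope once 2 µL 1 M NaOH had been added.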
Turning to `N#Cc1ccc(OCc2nc(-c3cccs3)no2)cc1`, the “proportion of mobile D. dipsaci” value is 1 (inactive).
Same read-out and setting: under `Cc1ccc(C)c(OCc2nc(-c3ccccc3Cl)no2)c1` stands 1 (inactive).
Same read-out and setting: the figure for `Cc1ccccc1-c1nnc(SCc2ccc(F)cc2)o1` is 1 (inactive).
`O=C(c1ccccc1-c1nc(-c2ccccc2Cl)no1)N1CCCCC1`: the “proportion of mobile D. dipsaci” value is 1 (inactive).
For `CCOc1nc(-c2ccccc2)ccc1-c1noc(CC)n1`, the “proportion of mobile D. dipsaci” value is 1 (inactive).
Still for that read-out and setting: the figure for `Cc1ccccc1-c1noc(-c2ccc(F)cc2)n1` is 1 (inactive); for `Cc1cccc(OC(C)c2nc(-c3cccnc3)no2)c1` (stereo not drawn) it is 1 (inactive).
On the same count and under the same terms, under `COc1ccc(-c2noc(-c3cccc(C)c3)n2)cc1` stands 1 (inactive); under `O=C(CSc1nnc(-c2ccc(Br)cc2)o1)NC1CCCC1`, 1 (inactive).
Still for that read-out and setting: under `Cc1cc(OCc2nc(-c3ccccn3)no2)c(C)cc1Br` stands 1 (inactive).
Regarding `O=C(CSc1nnc(-c2ccc(Br)cc2)o1)Nc1nccs1`, the “proportion of mobile D. dipsaci” value is 1 (inactive).
Still for that read-out and setting: the figure for `Cc1ccc(-c2nc(-c3cccc(C)c3)no2)cc1` is 1 (inactive); for `c1ccc(-c2noc(CSc3nc4ccccc4[nH]3)n2)cc1` it is 1 (inactive); for `COc1ccc(-c2nnc(SCC(=O)Nc3ccc(Cl)c(Br)c3)o2)cc1` it is 1 (inactive).
For `Fc1ccc(-c2noc(COc3cccc(Cl)c3)n2)cc1`, the “proportion of mobile D. dipsaci” value is 1 (inactive).
Still for that read-out and setting: under `Cc1ccc(-c2nnc(SCC(=O)Nc3ccc(Br)c(C)c3C)o2)cc1` stands 1 (inactive).
Same read-out and setting: under `CC(C)(C)c1ccc(OCc2nc(-c3ccccc3)no2)cc1` stands 1 (inactive); under `Cc1ccc(C(=O)CSc2nnc(-c3ccco3)o2)o1`, 1 (inactive).
For `Cc1cc(OC(C)c2nc(-c3cccnc3)no2)ccc1Cl` (stereo not drawn), the “proportion of mobile D. dipsaci” value was 1 (inactive).
For `COc1ccc(C(=O)CSc2nnc(-c3cccc(Br)c3)o2)cc1`, the “proportion of mobile D. dipsaci” value is 1 (inactive).
`CC1Cc2ccccc2N1C(=O)CSc1nnc(-c2ccccc2)o1` (stereo not drawn): the “proportion of mobile D. dipsaci” value was 1 (inactive).
Still for that read-out and setting: the figure for `O=C(CSc1nnc(-c2ccccc2Cl)o1)NCc1ccco1` is 1 (inactive); for `FC(F)(F)c1cccc(-c2noc(-c3ccc4c(c3)OCO4)n2)c1` it is 1 (inactive); for `CNC(=O)c1ccccc1-c1nc(-c2ccccc2Cl)no1` it is 1 (inactive).
In the case of `Cc1nnc(CSc2nnc(-c3ccc(Cl)cc3)o2)o1`, the “proportion of mobile D. dipsaci” value is 1 (inactive).
Still for that read-out and setting: under `Cc1ccccc1CSc1nnc(-c2ccco2)o1` stands 1 (inactive).
With `Cc1ccc(OCc2nc(-c3ccccc3)no2)cc1C`, the “proportion of mobile D. dipsaci” value is 1 (inactive).
Consider `Cc1cc(C)c(C)c(OCc2nc(-c3cccnc3)no2)c1`, for which the “proportion of mobile D. dipsaci” value was 1 (inactive).
Same read-out and setting: the figure for `CCOc1ccc(-c2nc(-c3ccccc3C)no2)cc1` is 1 (inactive).
As for `Brc1ccc(CSc2nnc(-c3ccco3)o2)cc1`, the “proportion of mobile D. dipsaci” value was 1 (inactive).
Still for that read-out and setting: under `CC(=O)Nc1ccc(NC(=O)c2ccccc2-c2nc(-c3ccccc3Cl)no2)cc1` stands 1 (inactive); under `O=C(CSc1nnc(-c2cccnc2)o1)c1ccc2ccccc2c1`, 1 (inactive).
On the same count and under the same terms, the figure for `O=C(CSc1nnc(-c2ccncc2)o1)Nc1cc(Cl)cc(Cl)c1` is 0.955 (inactive); for `Brc1ccccc1-c1nc(-c2ccccc2)no1` it is 1 (inactive).
